Source: PubChem BioAssay
An excerpt weighted towards active compounds, which were near 1.5% of everything screened.
GC-A act: GC-A (human) enzyme activation; P16066; 0.14% of 370,000 active; activation, % at 10 µM; HEK293 GC-A cells, cGMP TR-FRET, EC30 ANP; 0% at EC30 ANP, 100% saturating ANP; in the data active means activation above about 40%
NPR2 activator: GC-B (human) receptor activation; HEK293-GC-B cells, CNP EC30, cGMP TR-FRET; 0% at EC30 CNP, 100% saturating CNP; 0.11% of 370,000 active; P20594; activation, % at 10 µM;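 active means activation at 10 µM reaching about 35% in either raw or pattern-adjusted values, limit read from the data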
Neddylation inh: inhibitors of human cullin neddylation | inhibition, % at 25 µM | AID 651699 | TR-FRET cullin neddylation, biochemical | P61081+Q13564 | 0.58% of 360,000 active; in the data active means inhibition above about 36%
Target sequence (P61081 whole entry, looked up): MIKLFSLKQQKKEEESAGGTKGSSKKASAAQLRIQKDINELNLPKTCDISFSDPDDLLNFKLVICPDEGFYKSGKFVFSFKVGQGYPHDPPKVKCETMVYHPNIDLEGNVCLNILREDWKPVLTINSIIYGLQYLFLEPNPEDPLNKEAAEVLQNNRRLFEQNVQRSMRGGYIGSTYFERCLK
Target sequence (Q13564 whole entry, looked up): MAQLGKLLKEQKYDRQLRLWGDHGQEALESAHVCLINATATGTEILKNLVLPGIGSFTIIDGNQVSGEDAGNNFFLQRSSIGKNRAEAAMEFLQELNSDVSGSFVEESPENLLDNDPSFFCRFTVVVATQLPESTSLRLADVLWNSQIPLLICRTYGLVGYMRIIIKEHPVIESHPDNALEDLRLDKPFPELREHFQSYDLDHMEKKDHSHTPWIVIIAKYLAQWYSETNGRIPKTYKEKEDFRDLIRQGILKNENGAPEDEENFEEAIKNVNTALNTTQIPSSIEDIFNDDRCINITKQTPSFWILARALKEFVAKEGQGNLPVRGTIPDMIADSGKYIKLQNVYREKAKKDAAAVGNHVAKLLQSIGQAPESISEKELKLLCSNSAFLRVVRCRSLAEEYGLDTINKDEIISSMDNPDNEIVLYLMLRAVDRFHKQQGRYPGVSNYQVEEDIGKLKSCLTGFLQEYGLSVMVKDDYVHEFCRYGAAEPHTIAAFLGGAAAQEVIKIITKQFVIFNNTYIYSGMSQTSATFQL
NadD block: blocks S. aureus nicotinate mononucleotide adenylyltransferase; 0.78% of 360,000 active; AID 602399; inhibition, % at 20 µM; purified NadD enzyme, colorimetric absorbance read-out; in the data active means inhibition above about 26%
NadD inh conf: confirmation of Staphylococcus aureus NadD inhibitors; shares compounds with NadD block; purified S. aureus NadD, colorimetric enzyme assay; inhibition, % at 20 µM; 13% of 2,000 active; in the data active means inhibition mostly above about 42%, no sharp cut-off; inactive means mostly below about 42%
Active calls of the source: *.

Cc1oc2c(c(=O)c1C)C(=O)CC(c1ccccc1)C2 (configuration not stated) was read as GC-A act -2, NPR2 activator -5, Neddylation inh -5 and NadD block -1.
`Cc1ccc(NC(=O)C2(c3ccccc3)CCCC2)nc1` gave GC-A act -29, NPR2 activator -27, Neddylation inh -5, NadD block 32* and NadD inh conf 2.
`COc1ccc(Cl)cc1C(=O)NNC(=S)NC(=O)c1cc(-c2ccccc2)nc2ccccc12` gave GC-A act -2, NPR2 activator 2, Neddylation inh -1, NadD block 61* and NadD inh conf 6.
For O=C(N/N=C/c1c(Nc2cccc(C(F)(F)F)c2)nc2ccccn2c1=O)c1ccccc1[N+](=O)[O-] the results were GC-A act 0, NPR2 activator 7, Neddylation inh -1, NadD block 32* and NadD inh conf 5.
O=C1[C@H]2[C@@H](c3ccc(F)cc3)N3C(=O)N(c4cccc(Cl)c4)C(=O)[C@@]3(Cc3ccc(Cl)cc3)[C@H]2C(=O)N1C1CCCCC1 was read as GC-A act -4, NPR2 activator -7, Neddylation inh -25 and NadD block 25.
`Cc1cc(-c2csc(NC(=O)c3cc4ccccc4o3)n2)c(C)n1C` gave GC-A act -26, NPR2 activator -4, Neddylation inh -2, NadD block 36* and NadD inh conf 8.
`CC(C)(C)S(=O)N1Cc2cc(C(=O)Nc3ccc(-c4ccccc4)cc3)nc(-c3cccc(-c4cc5ccccc5o4)c3)c2[C@@H]1CCO` (some centres not stated) gave GC-A act 1, NPR2 activator -5, Neddylation inh 22, NadD block 35* and NadD inh conf 1.
`Cc1c(NS(=O)(=O)c2cccc(C(=O)NCc3ccccc3Cl)c2)c(=O)n(-c2ccccc2)n1C` gave GC-A act 0, NPR2 activator -2, Neddylation inh 14 and NadD block -1.
COc1ccccc1CNC(=O)N(CCc1c(C)[nH]c2ccccc12)Cc1cccs1 was read as GC-A act -9 and NPR2 activator -6.
`O=C(Nc1c2c(nn1-c1ccc(F)cc1)CSC2)c1ccc(S(=O)(=O)N2CCOCC2)cc1` gave Neddylation inh -2, NadD block 42* and NadD inh conf 34.
For COC(=O)[C@]12C[C@H](CC(=O)NCc3cccc(C(F)(F)F)c3)C(=O)N(Cc3cccc4ccccc34)C1=C[C@H](C1CCCC1)O[C@@H]2C the results were GC-A act -1 and NPR2 activator -1.
Screening Nc1[nH]c(C(=O)c2ccccc2)c(-c2ccccc2Br)c1C(=O)c1cccs1 returned GC-A act -4 and NPR2 activator 5.
Screening CCN(CC)c1ccc(/C=N/NC(=O)Nc2ccccc2)cc1 returned GC-A act -6, NPR2 activator -4, Neddylation inh 39 and NadD block -4.
Screening Cn1ncc(Cl)c1C(=O)NC(=S)Nc1sc2c(c1C#N)CCCCC2 returned GC-A act 0, NPR2 activator 1, Neddylation inh -18, NadD block 29* and NadD inh conf 3.
For COc1ccc(C2C(C#N)=C(N)Oc3c2ccc2cccnc32)cc1OC (configuration not stated) the results were GC-A act 9, NPR2 activator 7, Neddylation inh -28 and NadD block 4.
For O=C(Nc1cccc(S(=O)(=O)NC2=NCCCCC2)c1)c1cc(-c2ccccc2)nc2ccccc12 the results were GC-A act -3, NPR2 activator 2, Neddylation inh -254 and NadD block 17.
`COc1ccccc1C(=O)Nc1ccc(Oc2nnc(-c3ccc(C)cc3)c3ccccc23)cc1` gave GC-A act 0, NPR2 activator 8, Neddylation inh -20, NadD block 52* and NadD inh conf 17.
For Cc1cccc(OCC(=O)Nc2ccc(N3CCCC3)cc2)c1C the results were GC-A act -1, NPR2 activator 9, Neddylation inh 6, NadD block 43* and NadD inh conf -2.
`CC(C)(C)c1ccc(C(=O)Nc2nonc2-c2nc3ccccc3[nH]2)cc1` gave GC-A act -1, NPR2 activator -3, Neddylation inh 10, NadD block 55* and NadD inh conf 2.
Screening Cc1ccc(C(=O)N2CCC[C@@H]2C(=O)N2CCC[C@H]2C(=O)NCc2ccccc2)cc1 returned GC-A act -1 and NPR2 activator 3.
`COC(=O)[C@]12C[C@H](CC(=O)NCc3cccc4ccccc34)C(=O)N(Cc3ccc(Cl)cc3Cl)C1=C[C@H](C(C)C)O[C@@H]2C1CC1` gave GC-A act -6 and NPR2 activator 2.
For COc1ccc(OCc2cc(C(=O)N[C@H]3CCCCNC3=O)no2)c(Cl)c1 the results were GC-A act 23, NPR2 activator -1, Neddylation inh -2 and NadD block -1.
`COC(=O)C1=C(C)N(Cc2cccc(C(F)(F)F)c2)C(=NCC2CC2)NC1c1cccc(C(F)(F)F)c1` (configuration not stated) gave GC-A act -23 and NPR2 activator -17.
`O=C1NC[C@H](CCCCN2C[C@H](Cc3ccc(O)cc3)N(CC3CCCCC3)C(=O)C2=O)N(CCC2CCCCC2)C1=O` gave GC-A act 0, NPR2 activator -1, Neddylation inh 5 and NadD block 18.
`COC(=O)Cn1c(=NC(=O)c2sc3ccccc3c2Cl)sc2cc(S(N)(=O)=O)ccc21` gave GC-A act -14, NPR2 activator -12, Neddylation inh -10, NadD block 37* and NadD inh conf 7.
O=C1CC(=C2c3ccccc3-c3ccccc32)C(=O)N1CCN1CCN(c2cccc(Cl)c2)CC1 was read as GC-A act -5, NPR2 activator -2, Neddylation inh -6, NadD block 69* and NadD inh conf 60*.
`Cc1ccccc1N1CCN(C2=Nc3ccccc3Sc3ccccc32)CC1` gave GC-A act 0 and NPR2 activator 5.
Screening Cc1ccc(C)c(N(CC(=O)NC2CCCC2)C(=O)c2cc3cc4cccc(C)c4nc3s2)c1 returned GC-A act -1, NPR2 activator 2, Neddylation inh 10, NadD block 32* and NadD inh conf 12.
`NC(=O)[C@H]1CC2(CC(c3cccc(NC(=O)COc4ccc(Cl)cc4)c3)=NO2)CN1C(=O)c1ccc(Cl)cc1` (some centres not stated) gave GC-A act 1, NPR2 activator -2, Neddylation inh -2, NadD block 40* and NadD inh conf 28.
For Cn1cnc(C(=O)NCc2ccc(CNC(=O)OC(C)(C)C)cc2)c1C(=O)NCc1ccc(CNC(=O)OC(C)(C)C)cc1 the results were GC-A act 0, NPR2 activator 3, Neddylation inh 7, NadD block 33* and NadD inh conf 27.
Nc1[nH]c(C(=O)c2ccccc2)c(-c2ccc(Br)cc2)c1C(=O)NCCc1c[nH]c2ccccc12 was read as GC-A act -9, NPR2 activator -4, Neddylation inh 8 and NadD block 27.
Screening COc1ccc(N=Nc2cc(OC)c(N)cc2OC)cc1 returned GC-A act -3, NPR2 activator -4, Neddylation inh -130 and NadD block 4.
